# Measurements taken from PubChem BioAssay (NCATS).
# “And” between values parts separate entries of the source, which are not always exact repeats. Equal entries are not always repeated. Records with an inconclusive call do not appear. The source made the active and inactive calls. Calls come from the whole dose curve; as a rule, active = well fitted activation curve with a large enough effect; inconclusive = small, poorly fitted or top-dose-only effect; inactive = no such curve, though single readings can be large or run the other way.
# Target: Cellular tumor antigen p53 (Homo sapiens) (UniProt P04637)
# Sequence (P04637 whole entry, looked up): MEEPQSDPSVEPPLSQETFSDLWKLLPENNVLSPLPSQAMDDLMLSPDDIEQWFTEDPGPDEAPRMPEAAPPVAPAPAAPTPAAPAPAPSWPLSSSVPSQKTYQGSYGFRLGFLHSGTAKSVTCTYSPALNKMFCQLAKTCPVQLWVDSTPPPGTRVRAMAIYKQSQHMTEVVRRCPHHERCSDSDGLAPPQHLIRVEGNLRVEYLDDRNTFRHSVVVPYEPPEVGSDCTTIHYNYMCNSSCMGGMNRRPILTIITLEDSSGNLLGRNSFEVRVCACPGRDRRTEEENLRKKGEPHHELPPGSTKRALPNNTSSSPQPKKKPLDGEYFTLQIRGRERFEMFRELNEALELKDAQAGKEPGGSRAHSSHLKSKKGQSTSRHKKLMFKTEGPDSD
# Experiment: Primary qHTS for small molecule compounds that upregulate eGFP-tagged delta133p53alpha (in N-terminal) cells. (AID 2060322); note: nearly all actives have a fitted effect of over 75% in size;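 for activation: cells pre-induced with doxycycline then dosed without doxycycline; series mostly up to about 56 µM; 0% = DMSO vehicle and 100% = reference activator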
# Details: NCI-H358 eGFP-delta133p53alpha fluorescence, 24 h; activation: hits give high values
# Excerpt: Assay Development and Screening Technology
# National Center for Advancing Translational Sciences (NCATS),
# National Institute of Health (NIH), Rockville, Maryland
# Cellular senescence (CS) is one of the hallmarks of aging and age-related diseases. Senescent cells are characterized by an irreversible growth arrest, an increase in senescence-associated beta-galactosidase (SA-beta-gal) activity and p16INK4a expression, an activation of the DNA damage response pathways, and the emergence of a senescence-associated secretory phenotype (SASP).
# Delta133p53alpha, a human/primate-specific p53 protein isoform, delays or inhibits the induction of CS and SASP in various types of human cells, including progeria-derived fibroblasts, primary normal astrocytes, and CD8+ T lymphocytes. Induction of delta133p53alpha with small molecule compounds may provide therapeutic opportunities for inhibition of senescence/SASP-associated pathologies in progeria syndromes, astrocyte-mediated neuroprotection in neurodegenerative diseases, and possibly prevention and treatment of a wider range of senescence- and aging-associated diseases.
# Here we report the development and validation of a cell-based quantitative high throughput screening (qHTS) assay in 1,536-well format. This qHTS assay uses the NCI-H358 cell line with doxycycline-inducible expression of enhanced green fluorescent protein (eGFP)-tagged delta133p53alpha, which allows efficient and highly quantitative measurement of the protein levels.
# PROTOCOL TABLE (as described by Inglese J, Shamu CE and Guy RK. 2007)
# SEQUENCE No. (e.g., 1, 2, 3, etc.); […] (e.g., Cells, Incubation, Reagent, etc.); VALUE; DESCRIPTION.
# 1; Cells; 4uL; 800 doxycycline treated cells / well in doxycycline-free media, 1536-well black, clear-bottom low base Aurora microplates.
# 2; Compounds; 23 nL; Kalypsis pin tool (Wako) equipped with 1536-well pin heads, 5-azacytidine positive control.
# 3; Incubation; 24 hr; 37C, 5% CO2; 95% relative humidity.
# 4; Aspiration; 1x; BioTek EL406 washer dispenser (Agilent).
# 5; Fixing; 3.5% paraformaldehyde, BioTek EL406 washer dispenser (Agilent).
# 6; Washing; 1x PBS; BioTek EL406 washer dispenser (Agilent).
# 7; Nuclei staining; 1:1000 dilution of Hoechst 33342 (Thermofisher), BioTek EL406 washer dispenser (Agilent).
# 8; Incubation; 20 min; in the dark at room temperature.
# 9; Washing; 2x, 1x PBS (ThermoFisher), BioTek EL406 washer dispenser (Agilent).
# 10; Reagent; 10 uL; 1x PBS per well, sealed with clear adhesive tape.
# NOTES (numbers refer to sequence numbers above).
# 1. NCI-H358 cells expressing eGFP-tagged delta133p53alpha were grown in T75 culture flasks and treated with doxycycline for 24h, at 10 ng/ml for eGFP-D133p53a cells (N-terminal cell) and 100 ng/ml for D133p53a-eGFP cells (C-terminal cells). Cells were trypsinized, counted using a Counted 3 Automated Cell Counter (Thermo Fisher), and diluted to a concentration of 200,000 cells/ml. A Multidrop Combi Reagent Dispenser (ThermoFisher) was used to dispense 800 cells/well in […] of doxycycline-free media, into 1536-well black/clear bottom low base plates (AuroraMicroplates).
# 2. After plating cells, 23 nl of compound library, DMSO vehicle control or positive control (5-azacytidine) were transferred by Pin Tool (Wako). The plate map layout was the same for each plate: (column 1) non-doxycycline treated cells + DMSO vehicle control; (column 2) doxycycline treated cells + DMSO vehicle control baseline; (column 3) doxycycline treated cells + positive control 57.5 uM final concentration 5-azacytidine; (column 4) doxycycline treated cells + serial dilution of 5-azacytidine, 16-point 1:2 titration spanning 1.8 nM to […] final concentration; (columns 5-48) doxycycline treated cells + titration of library compounds.
# 3. Cells were incubated at 37 °C, 5 % CO2, 95% RH with breathable metal lid for 24h.
# 4-10. […] After two washes, 10 ul of 1X PBS (Thermo Fisher) was dispensed to each well. Clear adhesive plate seals (VWR) were applied and plates stored at 4 °C.
# 11. […]
# Potency is the fitted concentration of half-maximal effect.
SMILES,activation,Potency
COCC1OC(=O)c2coc3c2C1(C)C1=C(C3=O)C2CCC(=O)C2(C)CC1O (stereo not given),-7.63% (inactive),–
CN(C)CCc1c[nH]c2ccc(CN3CCN(C)S3(=O)=O)cc12,-4.3% (inactive),–
CN1C(=O)CN=C(c2ccccc2)c2cc([N+](=O)[O-])ccc21,-19.8% (inactive),–
Clc1ccc(N2CC3CCC(C2)N3)nn1,-9.56% (inactive),–
O=C1Nc2ccc3ncsc3c2/C1=C/c1cnc[nH]1,–,2390 nM (active)
O=S1(=O)N(CCN2CC=C(c3c[nH]c4cc(F)ccc34)CC2)c2cccc3c2N1CCC3,24.1% (inactive),–
CCCC[N+]1(C)[C@@H]2CC(OC(=O)[C@H](CO)c3ccccc3)C[C@H]1[C@@H]1O[C@@H]12 (stereo not given in full),-28.8% (inactive) and -9.82% (inactive),–
C[C@]12CC[C@H]3[C@@H](CCC4=CC(=O)CC[C@@H]43)[C@@H]1CC[C@@H]2O,-0.837% (inactive),–
CN1C[C@H](CNC(=O)OCc2ccccc2)C[C@@H]2c3cccc4c3c(cn4C)C[C@H]21,-6.69% (inactive) and -23.9% (inactive),–
C[C@H](N)Cc1cccc(C(F)(F)F)c1,-17% (inactive),–
CN(C)C(=O)Oc1cc(OC(=O)N(C)C)cc(C(O)CNC(C)(C)C)c1 (stereo not given),-17.6% (inactive),–
C[C@]12CC[C@H](O)C[C@H]1CC[C@@H]1[C@@H]2[C@H](O)C(=O)[C@]2(C)[C@@H](c3ccc(=O)oc3)CC[C@]12O,–,190 nM (active)
OCCCCC#Cc1cncc(OC[C@@H]2CCN2)c1,-1.43% (inactive),–
CCCN(CCC)[C@@H]1CCc2ccc3[nH]c(C#N)cc3c2C1,19.1% (inactive),–
C[C@]12CC[C@H](O[C@@H]3O[C@H](CO)[C@@H](O)[C@H](O)[C@H]3O[C@@H]3O[C@H](CO)[C@@H](O)[C@H](O)[C@H]3O)CC1=CC[C@@H]1[C@@H]2CC[C@]2(C)[C@@H](C3=CC(=O)OC3)CC[C@]12O,8.93% (inactive),–
c1ccc2c(c1)Nc1ccccc1S2,13% (inactive) and 14.2% (inactive),–
CN(Cc1cccc(-c2ccncc2)c1)C(=O)Oc1ccc(-c2ccc(C(N)=O)cc2)cc1,-8.11% (inactive),–
CCC(C)/C=C(C)/C=C/C1=CC2=C(Cl)C(=O)C(C)(OC(C)=O)C(=O)C2=CO1 (stereo not given),-16% (inactive),–
CCCCc1ccc(C(=O)O)nc1,16.6% (inactive),–
CC[C@@H](C(N)=O)N1CCCC1=O,0.54% (inactive),–

SMILES,activation,Potency
CCC(C(N)=O)N1CCCC1=O (stereo not given),-3.35% (inactive),–
CCOP(=O)(OCC)Oc1ccc2c(C)cc(=O)oc2c1,6.33% (inactive),–
Cc1cccc(C)c1NC(=O)CN1CCCC1=O,-17.7% (inactive) and -15.1% (inactive) and -5.58% (inactive),–
CC(=O)OCC1=C(C(=O)O)N2C(=O)[C@@H](N)[C@H]2SC1,19.8% (inactive) and -5.67% (inactive),–
C[C@H]1C(=O)O[C@@H]2CCN3CC=C(COC(=O)[C@](C)(O)[C@]1(C)O)[C@H]23,-36.8% (inactive),–
NCCc1ccc(O)cc1,0.565% (inactive) and 11.2% (inactive),–
O=C(OC[C@H]1O[C@@H](Oc2ccc(O)cc2CO)[C@H](O)[C@@H](O)[C@@H]1O)c1ccccc1,28.6% (inactive),–
CCC(C)C(C)(COC(N)=O)COC(N)=O (stereo not given),8.37% (inactive),–
CCCCn1cc(C(=O)c2cccc3ccccc23)c2ccccc21,0.955% (inactive),–
COC1CC(O[C@H]2CC[C@@]3(C)C(=CCC4C3C(O)[C@@H](O)[C@]3(C)[C@@H](C(C)=O)CC[C@]43O)C2)OC(C)C1OC1CC(OC)C(OC2OC(C)C(O)C(O)C2O)C(C)O1 (stereo not given in full),-14.5% (inactive),–
O=C(N/N=C/c1ccc([N+](=O)[O-])o1)c1cc([N+](=O)[O-])cc([N+](=O)[O-])c1O,-6.21% (inactive),–
C=C(CO)C(=O)O[C@H]1C/C(C)=C/CC/C(CO)=C/[C@H]2OC(=O)C(=C)[C@H]12,-16.8% (inactive),–
O=[N+]([O-])c1cc([As](=O)(O)O)ccc1O,9.21% (inactive),–
O=[N+]([O-])c1ccc2nc(N3CCNCC3)ccc2c1,-42.9% (inactive),–
Clc1ccc(CCC(Cn2ccnc2)Sc2c(Cl)cccc2Cl)cc1 (stereo not given),18.6% (inactive) and -21.6% (inactive),–
CC1N=C(N)OC1c1ccccc1 (stereo not given),-17.5% (inactive),–
C[C@H]1CN(CC[C@H](O)C2CCCCC2)CC[C@@]1(C)c1cccc(O)c1,-6.21% (inactive),–
CN1C[C@@H](NS(=O)(=O)N(C)C)C[C@@H]2c3cccc4c3c(cn4C)C[C@H]21,14.1% (inactive),–
CCCCCn1cc(C(=O)c2cccc3ccccc23)c2ccccc21,20.5% (inactive),–
CN1CCN(C(=O)O[C@H]2c3nccnc3C(=O)N2c2ccc(Cl)cn2)CC1,11.9% (inactive) and -19.6% (inactive),–
